Records with an inconclusive call do not appear. A number with no mark means an inactive call. Calls of active or inactive are those of the source. Calls follow the shape of the dose curve; as a rule, active = well fitted inhibition curve with a large enough effect; inconclusive = small, poorly fitted or top-dose-only effect; inactive = flat fitted curve, though single readings scatter. Numbered stars: 1 amine (or outer) side, 2 acyl side, 3 side chain; on linkers, the order of the positions; unused ones are H or OH. Bridge positions count the residues as written; N and C are the ends. Square brackets hold non-standard residues; d marks the D form. Peptide text beside a SMILES is read from it. I, II: the chains in the order shown. Actinocin(9to1) = Cc1c2oc3c(C)ccc(C(=O)[*:1])c3nc-2c(C(=O)[*:2])c(N)c1=O; NMeV = CN[C@H](C(=O)O)C(C)C; Sar = CNCC(=O)O
Potency is read from the fitted curve at half-maximal effect.

The test has as its system CP203. Briefly: qHTS profiling for inhibitors of Plasmodium falciparum proliferation (AID 504749). Also: nearly all actives have a fitted effect of over 60% in size.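 As to activity, negative = inhibition: 0% = DMSO vehicle and full inhibition = artemisinin control.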 The settings on record: P. falciparum in erythrocytes, SYBR Green DNA, 72 h; series mostly up to 28.7 µM; activity, negative = inhibition: at the top concentration. The text has this:
NIH National Institute of Allergy and Infectious Diseases [NIAID] NIH Chemical Genomics Center [NCGC] MLPCN Grant: None Assay Provider: Xinzhuan Su, NIAID NCGC Assay Overview: Plasmodium falciparum is a virulent malarial parasite that kills 1-2 million people worldwide each year. Transmitted by mosquitoes, the sporozoite form of the parasite enters the blood stream to infect hepatocytes, where they become merozoites that infect red blood cells (erythrocytes). Within erythrocytes, merozoites begin a […] cycle of growth and division, after which the parasite is released to infect new red blood cells. Gametocytes, which form within erythrocytes as well, circulate in the bloodstream and are ingested by the mosquito, thereby completing the life cycle. To profile malarial isolates for differential chemical responses and to identify inhibitors of malarial growth, an assay that measures P. falciparum growth and replication within erythrocytes was employed. This assay uses a DNA binding fluorescent dye (SYBR Green) to detect parasite DNA following cell lysis. Because mature erythrocytes lack DNA, only Plasmodium-derived DNA is detected.
NCGC Assay Protocol Summary: The SYBR Green viability assay was adapted from a method described previously (Plouffe et al., 2008). For screening 3 ul culture medium was dispensed into 1536 well black clear bottom plates (Aurora Biotechnologies) using a Multidrop Combi (Thermo Fisher Scientific Inc.), 23 nL compounds in DMSO were added by a pin tool (Kalypsys), and 5 ul of erythrocytes infected with P. falciparum (0.3% parasitemia, 2.5% hematocrit final concentration) were added. The plates were incubated at 37 C in a humidified incubator in 5% CO2 for 72 h, and 2 ul lysis buffer (20 mM Tris HCl, 10 mM EDTA, 0.16% saponin, 1.6% triton X, 10X SYBR Green I supplied as 10,000X […] by Invitrogen) was added to each well. The plates were mixed for 25 sec with gentle shaking and incubated overnight at room temperature in the dark. The following morning, fluorescence intensity at 485(14) nm excitation and 535(25) nm emission wavelengths was measured on an EnVision (Perkin Elmer) plate reader. Plate reads were normalized relative to the control inhibitor (0.29 uM artemisinin) and vehicle (DMSO) wells present on each plate and then corrected by an algorithm using vehicle-only control plates at the beginning and end of the compound plate stack.
(In general: Quantitative high-throughput screening tests each substance at several concentrations.)
Turning to `COc1c(C)c2c(c(O)c1C/C=C(\C)CCC(=O)O)C(=O)OC2`, the Potency was 3.22 µM (active).
`Cc1cc(=O)n(-c2ccccc2)n1C`: the “activity, negative = inhibition” value is 0.824%.
As to `COc1ccc(/C=C/C(=O)c2ccc(OC)cc2OC)cc1`, the Potency is 13.5 µM (active).
`COc1cc(OC)cc(OC)c1`: the “activity, negative = inhibition” value was -0.51%.
Same read-out and setting: the result for `C#C[C@]1(O)CC[C@H]2[C@@H]3CCc4cc(OC5CCCC5)ccc4[C@H]3CC[C@@]21C` reads 4.14%.
Regarding `CCN(CC)CCNC(=O)COc1ccc(Cl)cc1`, the “activity, negative = inhibition” value was -11.8%.
Turning to `c1ccc(-c2ccc(C(c3ccccc3)n3ccnc3)cc2)cc1` (stereo not given), the Potency is 15.1 µM (active).
Regarding `O=C(O)CNC(=O)c1ccccc1`, the “activity, negative = inhibition” value was 1.67%.
Regarding `N[C@H](CO)C(=O)O`, the “activity, negative = inhibition” value is -0.988%.
Regarding `O=C(Nc1ccc(Cl)c(Cl)c1)C1CC1`, the “activity, negative = inhibition” value was -7.53%.
As for `CN1CCC(=C2c3ccccc3Sc3ccccc32)CC1`, the Potency is 3.79 µM (active).
As to `CN=C(NC#N)Nc1ccc(C2=NNC(=O)CC2C)cc1` (stereo not given), the “activity, negative = inhibition” value is -0.0272%.
For `CCN(CC)C(=O)/C(C#N)=C/c1cc(O)c(O)c([N+](=O)[O-])c1`, the “activity, negative = inhibition” value was -3.56%.
`Nc1ccc(/C=C/c2ccc(N)cc2S(=O)(=O)O)c(S(=O)(=O)O)c1`: the “activity, negative = inhibition” value is -1.4%.
For the compound `CC(C)(C)CC(C)(C)c1ccc(OCCOCC[N+](C)(C)Cc2ccccc2)cc1`, the Potency was 4.78 µM (active).
With `CCOc1ccc(NC(=O)CC(C)O)cc1` (stereo not given), the “activity, negative = inhibition” value was -6.51%.
On to `CCCCC1=NC2(CCCC2)C(=O)N1Cc1ccc(-c2ccccc2-c2nn[nH]n2)cc1`, for which the “activity, negative = inhibition” value was -0.689%.
`C[C@]12CCC(=O)C=C1CC[C@H]1[C@@H]3CC[C@](O)(C(=O)CO)[C@@]3(C)C[C@H](O)[C@@]12F`: the “activity, negative = inhibition” value is -1.98%.
With `O=C1c2ccccc2C(=O)C1c1ccccc1`, the “activity, negative = inhibition” value is 8.46% [at 12.8 µM].
As for `Nc1cc(Cl)c(NC2=NCCN2)c(Cl)c1`, the “activity, negative = inhibition” value is -0.763%.
For the compound `CCCCCCCCCCCCCCNCCO`, the “activity, negative = inhibition” value is -16.6%.
Turning to `Cc1c2oc3c(C)ccc(C(=O)N[C@@H]4C(=O)N[C@H](C(C)C)C(=O)N5CCC[C@H]5C(=O)N(C)CC(=O)N(C)[C@@H](C(C)C)C(=O)O[C@@H]4C)c3nc-2c(C(=O)N[C@@H]2C(=O)N[C@H](C(C)C)C(=O)N3CCC[C@H]3C(=O)N(C)CC(=O)N(C)[C@@H](C(C)C)C(=O)O[C@@H]2C)c(N)c1=O` (I: T[dV]P[Sar][NMeV] / II: T[dV]P[Sar][NMeV]; ester I:1-I:C, II:1-II:C; linker I:N-II:N via Actinocin(9to1)), the Potency was 0.006 µM (active).
Turning to `Cc1c(C)n(CCN(C)C)c2ccc(C(=O)OCCN(C)C)cc12`, the “activity, negative = inhibition” value is 12.3%.
As for `CC(=O)Oc1ccc(C(c2ccc(OC(C)=O)cc2)c2ccccn2)cc1`, the “activity, negative = inhibition” value was -4.9%.
For the compound `CCCCCCc1ccc(O)cc1O`, the “activity, negative = inhibition” value was -6.84%.
Take `CCCOC(C(=O)OC1CCN(C)CC1)(c1ccccc1)c1ccccc1`: the “activity, negative = inhibition” value was -15.9%.
`NCCCC[C@H](N[C@@H](CCc1ccccc1)C(=O)O)C(=O)N1CCC[C@H]1C(=O)O`: the “activity, negative = inhibition” value is 6.07% [at 12.8 µM].
In the case of `C[C@@H]1C(=O)NC2=Nc3cccc(Cl)c3CN21`, the “activity, negative = inhibition” value is -6.43%.
Turning to `C1CCc2nnnn2CC1`, the “activity, negative = inhibition” value is 0.718%.
On the same count and under the same terms, as for `COc1cc2c(cc1OC)C(=O)C(CC1CCN(Cc3ccccc3)CC1)C2` (stereo not given), the figure is -12.2%; as for `C[C@H]1[C@H](NC(=O)/C(=N/OC(C)(C)C(=O)O)c2csc(N)n2)C(=O)N1S(=O)(=O)O` (stereo in doubt), 3.17% [at 12.8 µM]; as for `O=C(O)c1cc2cc(Cc3cccnc3)ccc2o1`, 1.22%.
In the case of `NCCc1ccn[nH]1`, the “activity, negative = inhibition” value is 9.87% [at 12.8 µM].
As for `CCCCCCC[N+](CC)(CC)CCCCc1ccc(Cl)cc1`, the Potency is 1.81 µM (active).
In the case of `COC1=CC(=O)C[C@@H](C)[C@]12Oc1c(Cl)c(OC)cc(OC)c1C2=O`, the “activity, negative = inhibition” value was -2.54%.
Take `CCCCCC=CCC=CCCCCCCCC(=O)OCC`: the “activity, negative = inhibition” value is 0.034%.
In the case of `CN(C)/N=N/c1nc[nH]c1C(N)=O`, the “activity, negative = inhibition” value was 5.15%.
Take `Cc1cccn2c(=O)c(-c3nnn[nH]3)cnc12`: the “activity, negative = inhibition” value is -0.25%.
Regarding `N[C@H](Cc1c[nH]c2ccccc12)C(=O)O`, the “activity, negative = inhibition” value is -1.01%.
`CN1CCC[C@@H]1c1cccnc1`: the “activity, negative = inhibition” value is 1.47%.

The record behind these values is PubChem BioAssay (NCATS).
